Screening results as filed in PubChem.
CBFb-RUNX1 inh: qHTS Assay for Compounds Blocking the Interaction Between CBF-beta and RUNX1 for the Treatment of Acute Myeloid Leukemia; AlphaScreen CBFb-His/RUNX1-biotin binding, biochemical; 230,000 tested, under 10 active; Potency, µM (doses to about 59.8 µM), for inactives: at the highest dose activity, negative = inhibition, usual class: inhibitors; AID 1477, 2009; further: % of control where 0% means no effect
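Room-temperature protein-protein interaction test with 30 nM each of His-tagged CBF-beta and biotinylated RUNX1, 15 min with compound, then 90 min with nickel plus streptavidin beads. Signal read in AlphaScreen mode.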
Gal4-VP16 FLuc: VP16 counterscreen qHTS for inhibitors of ROR gamma transcriptional activity; Drosophila S2 Gal4-VP16 UAS-luciferase, luminescence, 20 h; Potency, µM (titrated, usually from 53.6 µM), for the others: at the top dose activity, negative = inhibition, usual class: inhibitors; 310,000 tested, 3.5% active;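 further: Gal4-VP16 expression switched on by copper sulfate through the metallothionein promoter; potency means the concentration at half of the fitted maximal effect; on the % scale 0 is the no-effect control and ±100 the full control effect; nearly all actives have a fitted effect of over 50% in size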
MBNL1-CUG inh: qHTS Assay for Inhibitors of MBNL1-poly(CUG) RNA binding; Muscleblind-like protein 1 (Homo sapiens), Q9NR56; TR-FRET MBNL1-His/biotin-(CUG)12 binding, 665/545 ratio; Potency, µM (titrated, usually from 57.5 µM), for the others: at the top dose activity change, negative = inhibition, usual class: inhibitors; 280,000 tested, 0.036% active; AID 2675, 2010; active means well fitted inhibition curve with a large enough effect in the signal ratio, with a control signal flat, not every such curve was filed as active; inconclusive means small, poorly fitted or top-dose-only effect, or effect the other way, or a change in a side signal; inactive means no such curve, though single readings can be large or run the other way; the % refers to the signal ratio; further: potency means the concentration at half of the fitted maximal effect; on the % scale 0 is the no-effect control and ±100 the full control effect
Target sequence (Q9NR56 whole entry, looked up): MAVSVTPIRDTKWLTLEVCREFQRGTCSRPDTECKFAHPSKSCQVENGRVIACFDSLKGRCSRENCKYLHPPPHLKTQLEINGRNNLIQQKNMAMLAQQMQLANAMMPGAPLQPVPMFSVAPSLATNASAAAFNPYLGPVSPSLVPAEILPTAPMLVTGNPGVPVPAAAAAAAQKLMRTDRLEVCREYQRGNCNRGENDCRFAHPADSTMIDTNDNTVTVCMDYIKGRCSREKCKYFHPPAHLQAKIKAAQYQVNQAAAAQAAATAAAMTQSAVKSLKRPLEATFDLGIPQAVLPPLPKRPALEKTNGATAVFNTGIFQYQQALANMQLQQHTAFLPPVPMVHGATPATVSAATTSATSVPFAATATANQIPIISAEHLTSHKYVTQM
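Ratiometric TR-FRET (665 over 545 nm, excitation 340 nm) tracks disruption of MBNL1-His/biotin-(CUG)12 complex after 60 min at room temperature, with compounds at 92 nM to 58 uM final.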
CtBP-E1A blk: qHTS Assay for Inhibitors of the CtBP/E1A Interaction; AID 651724, 2012; 340,000 tested, 0.49% active; AlphaScreen GST-E1A/His-CtBP binding, 1536-well; stronger effect = lower value; activity change, % (test concentration not listed); in the data active means activity change below about -65%; inconclusive means mostly about -30% to -63%; further: on the % scale 0 is the no-effect control and ±100 the full control effect
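Homogeneous bead-based format: GST-tagged E1A captured on glutathione donor beads, His-tagged CtBP on nickel acceptor beads; compounds precede bead addition by 2 h at 37 °C.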
RORg inh: qHTS for inhibitors of ROR gamma transcriptional activity; Nuclear receptor ROR-gamma (Mus musculus), P51450; Drosophila S2 Gal4-RORgamma UAS-luciferase reporter, 20 h; Potency, µM (top dose mostly 53.6 µM), without a hit: at the top dose activity change, negative = inhibition, hits mostly inhibitors; 310,000 tested, 5.4% active; AID 2551, 2010; further: potency means the concentration at half of the fitted maximal effect; on the % scale 0 is the no-effect control and ±100 the full control effect; nearly all actives have a fitted effect of over 60% in size
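In this cell-based reporter format, copper sulfate (700 uM final) drives Gal4–ROR gamma fusion expression from a metallothionein promoter in Drosophila Schneider cells; compounds preincubated 1 hr, reporter read after 20 hr at ambient temperature.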
Six1-Eya2 blk: qHTS Assay for Inhibitors of the Six1/Eya2 Interaction; AID 651725, 2012; 360,000 tested, 0.56% active; Homeobox protein SIX1 (Homo sapiens) + Protein phosphatase EYA2 (Homo sapiens), …; AlphaScreen GST-Six1/His-Eya2 binding, biochemical; stronger effect = lower value; activity change, % (concentration not given with the values); in the data active means activity change below about -65%; inconclusive means mostly about -30% to -63%; further: on the % scale 0 is the no-effect control and ±100 the full control effect
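Homogeneous AlphaScreen proximity assay pairing GST-Six1 with His-tagged Eya2 (added as 5X mix: 250 nM and 500 nM) in 50 mM Tris pH 8.0, 300 mM NaCl, 1 mM TCEP. Glutathione donor and nickel acceptor beads; 1 h, 37 °C, dark.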
* hit, by the source's call; ? = inconclusive; . = no result shown; [ ] = remark or other dose. Rows were chosen to be rich in hits. Some 5.5% of all compounds tested hit in one or more screens of this group. Unless noted, the call rests on the fitted dose curve; in most records, active means well fitted curve in the direction sought with a large enough effect; inconclusive means small, poorly fitted or top-dose-only effect, or another doubt; inactive means no such curve, though single readings can be large; an effect the other way counts as inactive or inconclusive.

SMILES | CBFb-RUNX1 inh | Gal4-VP16 FLuc | MBNL1-CUG inh | CtBP-E1A blk | RORg inh | Six1-Eya2 blk
CCOCCN1CCN(C2c3ccccc3CSc3ccccc32)CC1 (configuration not stated) | . | . | . | 4.6 | . | -12.9
Cc1nc2cc(-c3cccc(F)c3)nn2c(C)c1CCC(=O)NC(C)CCc1ccco1 (configuration not stated) | -11.0% | -2.3% | 3.8% | -19.3 | 11.2µM* | -24.7
Cc1ccc(F)cc1NC(=O)N1CCN(c2ccnc3cc(Cl)ccc23)CC1 | 3.6% | 0.4% | -4.7% | . | 6.9% | -2.6
N#Cc1cccc(S(=O)(=O)Nc2c(NC3CCCCC3)c3ccccc3oc2=O)c1 | . | -0.6% | -0.7% | -2.5 | -29.8% | -7.2
CCOc1ccc(NC(=S)NCc2ccco2)cc1 | 0.5% | ? | -5.6% | -4.7 | 14.1µM* | -1.1
Cc1cc(C)c2c(=O)n(CC(=O)N3CCC(Cc4ccccc4)CC3)sc2n1 | -0.1% | 3.98µM* | 0.6% | . | ? | .
COc1ccccc1CCC(=O)NNC(=O)c1ccc(Br)cc1 | . | -4.2% | -4.7% | 2.6 | -7.1% | 0.7
Cc1ccc(S(=O)(=O)N2CCCCC2)cc1C(=O)N(CCc1ccccc1)Cc1ccccc1 | . | . | . | 3.1 | . | -6.7
CCOCCCNC(=S)N(Cc1ccccc1)Cc1nc2ccccc2c(=O)[nH]1 | -9.5% | ? | -22.7% | 8.8 | 11.2µM* | -1.1
CCN1CCN(CCn2c(=S)[nH]c3ccccc3c2=O)CC1 | -4.6% | -1.5% | -0.4% | 2.7 | -14.2% | 1.8
C/C=C1\COC(C(=O)NCCN2CCOCC2)(C(F)(F)F)C=C1C=C(C)C (configuration not stated) | -7.1% | -13.7% | . | . | -30.2% | .
CCCCn1c(N)c(N(C(=O)CSc2nnnn2-c2ccc(C)cc2)C2CCCC2)c(=O)[nH]c1=O | . | . | . | 1.4 | . | 8.2
CSc1cccc(NC(=S)N(CCCN2CCCC(C)C2)Cc2cccs2)c1 (configuration not stated) | -5.1% | 27.4%[10 µM] | 0.5% | -7.7 | 11.2µM* | -14.6
COCCCn1c(C)cc(C(=O)CN2c3cccc4cccc(c34)S2(=O)=O)c1C | . | . | . | -2.3 | . | -7.4
CCC(C)(C)C(=O)O[C@@H]1C[C@H](C)C=C2C=C[C@H](C)[C@@H](CC[C@H]3C[C@@H](O)CC(=O)O3)[C@H]21 | -9.6%[21.7 µM] | -4.8%[17 µM] | . | . | 15.4%[2.98 µM] | .
Cc1nc2ccc(C(=O)N/N=C/c3ccccc3O)cc2[nH]1 | . | 17.7% | ? | -87.7* | -5.0% | -80.2*
CCc1ccc(OCC(=O)N/N=C(\C)c2ccc3c(c2)OCCO3)cc1 | 0.0% | 2.4% | ? | 11.7 | 33.0% | 8.8
Cc1ccccc1Oc1ccc2c(c1)[C@@H]1C[C@H](N(C)C(=O)c3ccco3)[C@H]([C@H](C)O)C(=O)N1CC2 | . | . | . | -4.0 | . | -10.6
Fc1ccc(NC(=S)NCCc2ccccc2)c(F)c1F | 0.9% | -6.0% | -6.2% | 4.4 | -5.2% | 6.0
CCOc1cc(NC(=S)NCCCOC)c(OCC)cc1NC(=O)c1cccs1 | 4.4% | ? | 2.3% | 0.1 | 14.1µM* | -13.4
CCCn1c(C)cs/c1=N\C(=S)Nc1ccccc1 | 2.7% | 5.62µM* | 96.7% | 18.1 | 3.98µM* | 10.4
COc1ccc(CNCCC(c2ccc(OC(C)C)cc2)C(C)C)cc1OC (configuration not stated) | 2.5% | -24.7% | -3.7% | -8.8 | -27.5% | -1.3
C=CCn1c(CCC)nc2ccccc21 | -3.1% | -6.9% | -1.9% | 7.3 | -2.0% | 6.8
CN(C)S(=O)(=O)c1ccc(Nc2nc(C3CC3)nc3c2nnn3Cc2ccccc2Cl)cc1 | 4.2% | 3.98µM* | -18.3% | 6.4 | -33.1% | -1.5
COc1cccc(O)c1CN1CCC(C(=O)Nc2ccc(Oc3cccnc3)cc2)CC1 | . | 4.5% | -9.7% | 0.0 | 29.6% | 16.9
SMILES | CBFb-RUNX1 inh | Gal4-VP16 FLuc | MBNL1-CUG inh | CtBP-E1A blk | RORg inh | Six1-Eya2 blk
O=C(Nc1ccccc1)Nc1sccc1-c1nc2ccccc2s1 | 5.3% | 4.1% | 4.3% | 13.3 | 7.94µM* | -1.0
CC(C)(C)c1ccc(OCCCn2ccnc2)cc1 | . | 25.1µM* | 5.5% | -9.6 | -114.6% | -9.1
O=C(NN=Cc1c(O)ccc2ccccc12)C1CC1 | . | . | . | -68.6* | . | ?
O=C(N/N=C1/C[C@@H](O)[C@@H](O)[C@@H]2[C@@H]3C(=O)N(C[C@@H]4CCCO4)C(=O)[C@H]3CC[C@H]12)OCc1ccccc1 | 0.4%[13.1 µM] | 4.6%[10 µM] | . | . | 3.0%[10 µM] | .
O=C(NNC(=S)Nc1ccccc1C(F)(F)F)c1ccc(Br)o1 | -6.9% | -18.8% | 7.1% | . | ? | 1.3
C/C(CCN1CCCCc2nc(C)c(C)cc21)=N\OC[C@@H](O)COCc1ccco1 | 9.5%[13.1 µM] | -11.7%[10 µM] | . | . | 10.8%[10 µM] | .
CCC1C/C(=C\c2cccnc2)C(=O)/C(=C/c2cccnc2)C1 (configuration not stated) | -1.1% | 1.78µM* | . | 0.3 | 5.62µM* | -7.8
CCCc1ccc(-c2cc(C(=O)N/N=C/c3ccc([N+](=O)[O-])o3)c3ccccc3n2)cc1 | -23.0% | 8.91µM* | 8.6% | -17.9 | 7.08µM* | -22.2
Cc1ccc(C(=O)O/N=C(\N)c2ccccn2)c(Cl)c1 | . | 2.82µM* | -7.4% | . | 0.708µM* | -2.9
CC(=O)Nc1nc(COc2ccccc2)cs1 | 3.6% | -11.8% | -1.6% | 2.2 | 1.8% | 7.3
CCCc1cc(-n2ccnc2C)n2c(nc3ccccc32)c1C#N | . | . | . | 3.6 | . | -1.1
CCOc1ccc2nc(N3CCCCCC3)sc2c1 | 0.5% | -24.4% | 7.8% | 2.6 | ? | 1.6
O=C(Nc1ccc2nc(-c3cccs3)[nH]c2c1)c1cccs1 | 0.6% | -6.6% | 6.6% | ? | -1.6% | ?
OCCCCc1nccc2c1[nH]c1ccccc12 | -3.6% | 0.1% | 5.1% | . | 11.6% | 0.2
CC(C)(CNC(=O)c1cc([N+](=O)[O-])ccc1N1CCC(Cc2ccccc2)CC1)N1CCOCC1 | . | . | . | -25.8 | . | ?
CCCCCc1ccc(C)cc1O | . | ? | . | . | -3.4% | .
CCOC(=O)c1sc(NC(=S)NC(=O)c2ccc(OC)cc2)nc1C | . | 5.01µM* | 16.7% | 1.6 | 6.31µM* | 5.9
COc1cc2c(cc1OC)CN(C(=S)Nc1ccc(C)cc1C)CC2 | -13.1% | 20µM* | -4.4% | -4.9 | 10µM* | -0.9
Cc1ccc(S(=O)(=O)Nc2cc(C)cn(Cc3ccccc3)c2=O)cc1 | . | 14.1µM* | -8.2% | 0.9 | ? | -4.5
